In the supplement of paper PMC6555819:

Experiments:
Test in all cases: PBM binding z-score (relative to random genomic background probes); higher = stronger binding; sequences stand for … in GC…GCGATTGACAGCGTAGAATGAAGG
[1] = system: RARb homodimer (NR concentration 270 nM)
How it was run: (§1)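 The probes on custom Agilent 4×180K protein-binding microarrays were double-stranded, with 34-nt variable regions bearing direct-repeat seeds, single-nucleotide variants, half-site ablations and random human genomic background sequences. Incubation lasted 1 h with ligand-free nuclear receptor dimers in PBS pH 7.4, 2% milk, 0.02% Triton X-100, 1 mM DTT, 0.2 mg/mL BSA and 0.4 mg/ml salmon testes DNA. Antibodies against each partner (one per run) detected bound dimers, and fluorescence scans were regression-normalized. Binding z-scores take the random background probes as reference.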

[2] = system: RARg:RXRa (NR concentration 270 nM, RXRa partner concentration 90 nM)
How it was run: as §1

[3] = system: RARg homodimer (NR concentration 270 nM)
How it was run: as §1

[4] = system: RXRa DBDmut IVT, anti-RXR (DBD mutation: RXRa K156A/R161A, NR concentration 90 nM)
How it was run: as §1

[5] = system: RXRa homodimer (NR concentration 180 nM)
How it was run: as §1

[6] = system: THRa:RXRa (NR concentration 90 nM, RXRa partner concentration 90 nM)
How it was run: as §1

[7] = system: THRa homodimer (NR concentration 90 nM)
How it was run: as §1

[8] = system: VDR homodimer (NR concentration 270 nM)
How it was run: as §1

Sequence | PBM binding z-score [1] | PBM binding z-score [2] | PBM binding z-score [3] | PBM binding z-score [4] | PBM binding z-score [5] | PBM binding z-score [6] | PBM binding z-score [7] | PBM binding z-score [8]
CCGTCTGGGGCATAAGGTTACCATAAGCCAGCCC | 1.92 | 1.86 | 1.18 | -0.715 | 1.23 | 2.17 | 1.31 | 0.173
CCTACTGGGCCACGAAAGGTCATTGAGTCAGTGA | 4.62 | 4.82 | 4.58 | 0.536 | 5.23 | 3.79 | 0.857 | 1.69
ATCTCTACGTAACCAAGTTCAGTGAATGCCGAAC | 1.18 | 0.251 | 0.741 | 0.846 | 0.369 | 0.592 | 0.325 | 2.27
GGAACGAGGGCAAAGTTGATACCATCTGTCGACG | 1.63 | 2.14 | 2.02 | 2.79 | 2.18 | 1.47 | 0.0828 | 2.09
CGTCCAAGGTCATAGCAGGTCAGTGAAGACAGAT | 4.65 | 6.19 | 6.53 | 3.91 | 5.72 | 4.99 | 2.79 | 3.76
CCTTACGGGTCACTGACAGGTTGTAGCATTTGGA | 3.13 | 5.06 | 4.23 | 2.01 | 4.67 | 2.65 | 0.174 | 0.754
GCTGCTAGGTCAACTGATGATCAGCTAAAGCTCG | 3.3 | 4.46 | 5.15 | 1.46 | 2.75 | 2.85 | 0.808 | -0.0271
ACTAGCAGGCCAAGGTTGGGTCACTCAAACAAAG | 2.3 | 1.64 | 1.36 | -0.829 | 0.638 | 2.04 | 0.571 | 0.0121
GGAACGAGGGCAATGTTGATAGCATCTGTCGACG | 0.983 | 1.08 | 1.66 | 1.93 | 0.843 | 0.966 | -0.016 | 0.72
CCGACTGGGGCATAAGGTTACGATAAGCCAGCCC | 1.67 | 1.92 | 1.18 | -0.47 | 1.45 | 1.98 | 0.985 | -0.0834
CCGACTGGGGCACAAGGTTACCATAAGCCAGCCC | 1.59 | 1.46 | 1.12 | -0.589 | 0.82 | 1.37 | 0.35 | -0.201
GCGACTGGGGCAAAGCAGGTTACCATGAGGTTGG | 1.2 | 0.634 | 0.674 | -0.402 | 0.455 | 2.99 | -0.00664 | -0.385
ACTAGCAGGCCAAGTTTGGGTGACTCAAACAAAG | 0.251 | 0.0882 | -0.216 | -0.308 | -0.222 | 0.796 | -0.161 | -0.571
CCTAGCAGGCCAATCTCGGTCACTCAAGGCTTGA | 1.46 | 0.504 | 1.24 | 0.398 | -0.123 | 1.92 | -0.183 | -0.29
CCACGGAGGACAACAGGAGGTCAGAGCTGCCAGA | 3.72 | 3.61 | 3.45 | 0.466 | 2.08 | 2.8 | 1.28 | 1.48
CCTACTGGGCCAAGGACATTGATCAGTCAAAGCA | 0.324 | 0.0324 | 0.267 | -0.538 | -0.348 | 1.29 | 0.695 | 0.333
TAGCCTAGGTCATTCGGGGGCCAGTATAGAAAGC | 3.39 | 6.55 | 5.25 | 2.13 | 3.58 | 4.17 | 1.48 | 2.32
AGTATGAGGTTAAGATCAGGGAAACAGAATACAT | 1.09 | 2.13 | 1.66 | 0.674 | 2.42 | 2.63 | 0.96 | 0.755
TGAATGAGGTTAAAGATCAAGGAACGTGGCGTCG | 0.599 | 2.57 | 1.35 | 1.24 | 4.06 | 2.41 | 0.289 | 0.251
TCATATAGGTAAAGATGAAAGTCGAACGATATGA | -0.846 | 0.547 | 0.586 | 0.337 | 0.56 | -0.225 | -1.11 | -0.391
GTACCAAGGTGAATAGGTCGTTGAAGAGTAGGCG | 2.13 | 2.81 | 1.45 | -0.183 | 1.9 | 1.91 | 0.593 | 0.198
TCGAGTAGGTTAGGGGCATTCGGAATGGCGTCGA | 0.742 | 0.5 | -0.0301 | 0.0579 | 0.52 | 0.777 | 0.132 | 0.956
CCTTACGGGTGACTCCAGGTTATAGCATCGGAGT | 0.532 | 0.648 | 0.639 | -0.594 | 0.973 | 3.65 | 0.215 | 0.0105
CGTCCGAGGTCAGAGAGGTCAGTGAATGCCGAGT | 5.44 | 6.94 | 7.68 | 3.68 | 6.87 | 4.59 | 3 | 6.58
ATCGAAAGGTCGGGGTGAGTATAGAGAAAGGGAA | 2.88 | 3.7 | 3.63 | 1.78 | 3.77 | 3.06 | 1.35 | 1.52
CCGACTGGGGCAAGATTACCATAACGCACAGCCA | 0.349 | 0.185 | 0.477 | -0.0134 | 0.0853 | -0.474 | -0.565 | -0.566
ATAAGTAGGTTATCGGGTCATTCAGTTTGCGCAT | 3.12 | 3.44 | 2.43 | 1.57 | 3.55 | 3.29 | 2.93 | 4.49
CAAATTAGGTCAAGAGGTCAAAGTCCGCTTCCCG | 5.68 | 8.43 | 7.88 | 3.08 | 8.85 | 4.42 | 2.88 | 5.32
